This is an account of results in PubChem BioAssay (NCI).

Each structure is given as a SMILES string. This is part of a sample that, as a whole, favours compounds with a hit. Of some 83,000 tested, about 20% had one in any assay.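 In brief: 96-well plates, 48 h treatment, single concentration, percent growth endpoint.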 Unmarked numbers belong to inactive results. Calls of active or inactive are those of the source. The calls were made as follows: active = growth percent below 10; inactive = the rest.

Common to all, as to assay: NCI-60 one-dose screen, 48 h (100 = growth as untreated, 0 = no growth, -100 = all killed)
Details in all cases: 10 µM unless noted

The test system of test [1] is HCT-15 colon.
The test system of test [2] is HT29 colon.
Test [3] has as its system SNB-75 CNS.
The test system of test [4] is SNB-19 CNS.
The test system of test [5] is U251 CNS.
Test [6] concerns SK-MEL-5 melanoma.
Test [7] relates to UACC-62 melanoma.
Test [8] deals with LOX IMVI melanoma.
Test [9] concerns SK-MEL-28 melanoma.

For `Cc1ccccc1COc1ccc(-c2ccnn2-c2ccc(Cl)cc2)cc1`, the growth was 39.9% in test [1]; 17.6% in test [2]; 60.7% in test [3]; 62% in test [4]; 46% in test [5]; 66.6% in test [6]. The growth in test [7] was 60.7%; in test [8] it was 64.3%; in test [9], 69.4%.
Consider `Cc1cc(C)c2nc3nc(C)cc(C)c3c(N)c2c1`, for which the growth is 16.4% in [1]; 18% in [2]; 52.7% in [3]; 35.3% in test [4]; 15.3% in [5]; 26.8% in [6]. Also, the growth in [7] is 41.8%; in [8], 7.77% (active); in test [9] it was 38.7%.
With `O=C1CSC(=S)N1CCc1ccc(O)cc1`, the growth was 59.3% in test [1]; 107% in test [2]; 71.3% in test [3]; 93% in test [4]; 100% in [5]; 97.1% in test [6]. In addition, the results for the growth in test [7], in test [8] and in test [9] were 87.5%, 77.1% and 101%, respectively.
Consider `O=C1c2ccccc2C(=O)c2c1ccc1[nH]c(-c3cccs3)nc21`, for which the growth is 89.8% in test [1]; 107% in test [2]; 98.9% in test [3]; 100% in test [4]; 72.7% in test [5]; 85% in test [6]. The results for the growth in test [7], in test [8] and in test [9] were 85.5%, 79.2% and 127%, respectively.
Consider `O=C(N(c1ccccc1)c1ccccc1)n1ccc2nc(Cl)nc(Cl)c21`, for which the growth is 45.1% in test [1]; 24.6% in test [2]; 38.3% in test [3]; 58.5% in [4]; 59.6% in test [5]; 64.9% in test [6]. Also, the figures for the growth in test [7], in [8] and in [9] were 51.9%, 72.1% and 80.4%, respectively.
Consider `CC(=O)OCCC/C(=C/c1cc2ccccc2c2ccccc12)[N+](=O)[O-]`, for which the growth is -81.8% (active) in [1]; -44.7% (active) in test [2]; -93.6% (active) in [3]; -91.1% (active) in [4]; -95.4% (active) in [5]; -100% (active) in test [6]. For the same compound, the figures for the growth in [7], in test [8] and in [9] were -90.2% (active), -70.6% (active) and -99.5% (active), respectively.
Turning to `Cn1cc(C(=O)c2nc(-c3c[nH]c4ccc(Br)cc34)no2)c2cc(F)ccc21`, the growth is 92.1% in [1]; 102% in [2]; 74.8% in test [3]; 99.1% in test [4]; 100% in test [5]; 83.8% in test [6]. Also, the values for the growth in test [7], in test [8] and in test [9] were 78%, 95.4% and 105%, respectively.
Turning to `COc1ccc(-n2nc(C)c3c(Nc4ccc(NC(=O)Nc5cc(C(F)(F)F)ccc5F)cc4)ncnc32)cc1`, the growth is 8.66% (active) in test [1]; 1.92% (active) in [2]; 25.8% in test [3]; 34.8% in test [4]; 12.9% in test [5]; 46% in test [6]. In addition, the figures for the growth in [7], in [8] and in [9] were 19.6%, -90.5% (active) and 48.6%, respectively.
On to `Cc1ccc(C2=NN3C(C2)c2cc(Br)ccc2OC32CCN(Cc3ccccc3)CC2)o1` (stereo unspecified), for which the growth in test [1] was 85.1%; in [2], 107%; in [3], 79%; in test [4], 94.9%; in test [5], 96.3%; in test [6], 92.1%. The results for the growth in test [7], in [8] and in test [9] were 82.3%, 94.4% and 102%, respectively.
On to `NC(CSC(c1ccccc1)(c1ccccc1)c1ccc(Cl)cc1)C(=O)O` (stereo unspecified), for which the growth in test [1] was 19.3%; in test [2], 2.26% (active); in test [3], 20.9%; in test [4] it was 37.9%; in test [5], 12.2%; in test [6] it was 10.6%. Also, the results for the growth in test [7], in [8] and in test [9] were 7.9% (active), 36% and 33.4%, respectively.
As to `CC(C)CSc1nc(N)nc2c1ncn2C1OC(CO)C(O)C1O` (stereo unspecified), the growth in test [1] is 92.7%; in test [2], 103%; in test [3] it was 101%; in [4], 104%; in test [5], 101%; in test [6], 96.5%. Moreover, the values for the growth in test [7], in test [8] and in test [9] were 92.8%, 95.3% and 112%, respectively.
In the case of `O=C(CCCCC(=O)N/N=C\c1ccccc1O)N/N=C\c1ccccc1O`, the growth in test [1] was 21%; in test [2], 69.1%; in [3], 69.6%; in [4] it was 38.9%; in [5] it was 26.4%; in test [6] it was -14.9% (active). For the same compound, the growth in test [7] was 13.5%; in [8], 26.2%; in [9], 48.3%.
As to `O=C1CC[C@H](c2ccc(O)c3c2C(=O)[C@@H]2O[C@@H]2C3=O)c2cccc(O)c21`, the growth in test [1] was 42.5%; in test [2], -17.2% (active); in [3], 81.3%; in test [4], 92%; in [5], 78.7%; in test [6] it was 92.6%. Moreover, the results for the growth in test [7], in [8] and in test [9] were 39.4%, -62.6% (active) and -7.72% (active), respectively.
Regarding `Cc1nn(-c2ccc(F)cc2)c2ncnc(Nc3ccc(NC(=O)Nc4ccc(Cl)c(C(F)(F)F)c4)cc3)c12`, the growth was 11.2% in [1]; 37.9% in test [2]; 32.4% in [3]; 23.7% in test [4]; 19.5% in [5]; 61.1% in test [6]. Further, the growth was 11% in test [7], 34.8% in test [8] and 17.8% in [9].
